Results filed as inconclusive are left out. Activity calls are given as the source filed them. Unless noted, the call rests on the fitted dose curve; in most records, active means well fitted curve in the direction sought with a large enough effect; inconclusive means small, poorly fitted or top-dose-only effect, or another doubt; inactive means no such curve, though single readings can be large; an effect the other way counts as inactive or inconclusive.
Tests used:
[1] = AP1 Signaling Pathway (AID 357; active means well fitted curve in either direction with a large enough effect, not every such curve was filed as active;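 further: ME-180 reporter cells stimulated with EGF at its EC50 level; on the % scale 0 is the no-effect control and ±100 the full control effect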); conditions: ME-180 AP-1-bla reporter, EGF-induced, beta-lactamase ratio, 5 h; at 17.2 µM (top of the series) unless noted
How it was run: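 A ratiometric CCF4 readout (405 nm excitation; 460 and 530 nm emission) quantified AP-1-driven beta-lactamase in ME-180 cells after 5 h with compound and EC50 EGF; AC50 values were derived for activators and inhibitors.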

[2] = target: Glucocorticoid receptor (Homo sapiens) (UniProt P04150); test: GR-GFP Redistribution (AID 450;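 active means compounds whose dose series gives a full or clear partial fitted curve of increased nuclear translocation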; further: potency means the concentration at half of the fitted maximal effect)
[3] = qHTS Assay for Identification of Small Molecule Agonists for Hypoxia Response Element Signaling Pathway (AID 914; active means well fitted activation curve with a large enough effect in the signal ratio, with a control signal flat, not every such curve was filed as active; the % refers to the signal ratio; further: % of control where 0% means no effect); conditions: ME-180 HRE-bla reporter, beta-lactamase ratio, CoCl2, 17 h; activation: hits give high values
How it was run: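 A beta-lactamase reporter under hypoxia response element control in ME-180 cells served as the system. Compound titrations plus EC50 CoCl2 ran 17 h at 37 degrees Celsius; AC50 values were fitted from %Activity.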

[4] = target: Cytochrome P450 1A2 (Homo sapiens) (UniProt P05177); test: p450-cyp1a2 (AID 410; calls by dose curve; further: potency means the concentration at half of the fitted maximal effect)
How it was run: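 Luminescent readout of luciferin formed from Luciferin-ME by human CYP1A2; data normalized against complete inhibition by 57 uM furafylline. Enzyme 20nM, substrate 100uM at Km, 100mM KPO4 buffer, 60 min reaction at room temperature.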

[5] = Stat Signaling Pathway (AID 446; active means well fitted curve in either direction with a large enough effect, not every such curve was filed as active;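 further: ME-180 cervical cancer cells given 40 pM IL-6 alongside compound; SIE-controlled beta-lactamase reporter measured as 460/530 nm FRET emission ratio; on the % scale 0 is the no-effect control and ±100 the full control effect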); conditions: ME-180 SIE beta-lactamase reporter, IL-6 stimulated, 5 h; at 17.2 µM (top of the series) unless noted
How it was run: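 ME-180 cells carrying a SIE-driven beta-lactamase reporter are stimulated with 40 pM IL-6 for 5 h at 37C in the presence of compound. The 460/530 nm FRET substrate ratio is read after 2.5 h at RT. Data are normalised to 300 pM IL-6 and to 125 nM JAK inhibitor controls.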

[6] = target: Glucocorticoid receptor (Homo sapiens) (UniProt P04150); test: GR-EFC Redistribution (AID 451; calls by dose curve; further: potency means the concentration at half of the fitted maximal effect); conditions: CHO-K1 GR-EFC translocation, beta-gal luminescence, 2 h
How it was run: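 CHO-K1 cells expressing nuclear EA and GR-ED fragments of b-gal; compounds titrated up to 46 uM final, 2 h at 37 C. GR nuclear translocation read as complemented b-gal luminescence after 1 h RT detection.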

[7] = target: Guanine nucleotide-binding protein G(i) subunit alpha-1 (Homo sapiens) (UniProt P63096); test: qHTS Assay for Inhibitors of RGS12 GoLoco Motif Activity (Green Fluorophore) (AID 879);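 further: 0% = labeled peptide with Gαi1 and full inhibition = labeled peptide alone without protein; negative values mean loss of peptide binding seen as reduced polarization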
How it was run: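 Fluorescence polarization assay: 50 nM Gαi1 with 10 nM FITC-labeled RGS12 GoLoco peptide in 10 mM Tris pH 7.5, 150 mM NaCl, 0.1 mM GDP, 0.05% NP40, 10 min at room temperature with compound.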

[8] = target: Cytochrome P450 3A4 (Homo sapiens) (UniProt P08684); test: qHTS Assay for Activators of Cytochrome P450 3A4 (AID 885); further: nearly all actives have a fitted effect of over 65% in size
How it was run: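 Human CYP3A4 (20 nM) with Luciferin-PPXE at 25 uM (its KM) in 200 mM KPO4; 10 min compound preincubation, then NADPH regeneration and 60 min reaction at RT. Luciferin read by luminescence; normalized to 57 uM ketoconazole full inhibition.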

[9] = target: Cytochrome P450 2D6 (Homo sapiens) (UniProt P10635); test: qHTS Assay for Inhibitors and Substrates of Cytochrome P450 2D6 (AID 891); further: potency means the concentration at half of the fitted maximal effect; nearly all actives have a fitted effect of over 60% in size
How it was run: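 Human CYP2D6 (5 nM) with 30 uM Luciferin-ME EGE (at Km) in 100 mM KPO4, compound preincubated 10 min, then NADPH regeneration system for 60 min at room temperature. Luciferin read by luminescence; normalized to 1.43 uM quinidine.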

[10] = target: Muscarinic acetylcholine receptor M1 (Rattus norvegicus) (UniProt P08482); test: qHTS Assay for Antagonists of Acetylcholine Muscarinic M1 Receptor: Kinetic Measurement of Intracellular Calcium Response (AID 943); further: potency means the concentration at half of the fitted maximal effect; nearly all actives have a fitted effect of over 75% in size
How it was run: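 Rat M1-CHO cells, 2000/well, overnight → Fluo-4 no-wash dye with probenecid, 1 h 37C → compound 10 min, room temp → basal read 6 s → carbachol EC80 (100 nM) → 4 min kinetic read; peak/basal.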

[11] = target: Muscarinic acetylcholine receptor M1 (Rattus norvegicus) (UniProt P08482); test: qHTS Assay for Antagonists of Acetylcholine Muscarinic M1 Receptor: Measurement of IP-One Response (AID 944); further: potency means the concentration at half of the fitted maximal effect; nearly all actives have a fitted effect of over 75% in size
How it was run: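 M1-CHO (rat), 2000 cells/well, overnight recovery; cpd 10 min; carbachol EC80 (200 nM), 30 min, HEPES buffer + 50 mM LiCl pH 7.4; IP-One HTRF, Ex 337, Em 620/665 nm.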

[12] = target: Pyruvate kinase (Leishmania mexicana) (UniProt Q27686); test: qHTS Validation Assay for Inhibitors of Leishmania Mexicana Pyruvate Kinase (AID 945); further: potency means the concentration at half of the fitted maximal effect;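 on activity change, negative = inhibition: 0% = DMSO only neutral control wells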
How it was run: (§1)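 Compounds are tested as eight-point concentration series. Reactions contain 0.2 nM LmPYK E451W, 0.5 mM PEP, 0.1 mM ADP, 7 mM MgCl2 and 50 mM KCl at pH 7.2, run 1 h at room temperature, then read by PKLight luminescence.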

[13] = target: Pyruvate kinase PKM (Homo sapiens) (UniProt P14618); test: qHTS Assay for Activators of Human Muscle Pyruvate Kinase (AID 954; active means well fitted curve in the direction sought with a large enough effect, not every such curve was filed as active;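 further: 0% = uninhibited enzyme and -100% = no enzyme or full thiadiazolimine inhibition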)
How it was run: (§2)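 Purified human PKM2 (0.1 nM) with 0.5 mM PEP (Km) and 0.1 mM ADP in 50 mM imidazole pH 7.2, KCl, MgCl2, 1 h at room temperature; ATP formed read by coupled luciferase luminescence. Normalized to no-enzyme/110 uM thiadiazolimine inhibition; 0.3 nM enzyme column for activation.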

[14] = target: Alpha-galactosidase A (Homo sapiens) (UniProt P06280); test: Counterscreen for Glucocerebrosidase Inhibitors: qHTS Assay for Human alpha-Galactosidase at pH 4.5 (AID 992); further: 0% is about no effect
How it was run: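 Human enzyme (2 nM) with 80 uM 4-methylumbelliferyl alpha-D-galactopyranoside in 50 mM citric acid, 0.005% Tween-20, pH 4.5, 20 min at room temperature. Compounds 0.7 nM–77 uM; fluorescence Ex 365/Em 440 after pH 10 stop; AC50 from Hill fits.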

[15] = target: alpha-glucosidase (Oryza sativa, rice) (UniProt Q653V4); test: Counterscreen for Glucocerebrosidase Inhibitors: qHTS Assay for Rice alpha-Glucosidase at pH 5.0 (AID 997);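 further: 0% = full activity with enzyme and -100% = basal without enzyme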
How it was run: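 Rice alpha-glucosidase (4 nM final) with 400 uM 4-methylumbelliferyl-alpha-D-glucopyranoside in citrate buffer pH 5.0, 20 min at room temperature, stopped at pH 10; fluorescence 365/440 nm, compounds 0.7 nM–77 uM, AC50 from Hill fits.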

[16] = NFAT Signaling Pathway (AID 444; active means well fitted curve in either direction with a large enough effect, not every such curve was filed as active;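 further: carbachol stimulus at about its EC50 of 1 µM final; on the % scale 0 is the no-effect control and ±100 the full control effect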); conditions: Jurkat NFAT-bla M1, carbachol, beta-lactamase ratio, 5 h; at 17.2 µM (top of the series) unless noted
How it was run: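 Jurkat cells with NFAT-driven β-lactamase reporter and co-expressed M1 receptor, stimulated with carbachol (final 1 uM, ~EC50), compound titration, 5 h at 37 °C. CCF4 loaded 1 h at RT; 460/530 nm ratio gave %activity and AC50.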

[17] = target: Mitogen-activated protein kinase 10 (Mus musculus) (UniProt Q61831); test: JNK3 AlphaScreen Assay (AID 530; active means well fitted curve in either direction with a large enough effect, not every such curve was filed as active;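 further: kinase came from lysate of stimulated human HepG2 cells; signal reports phosphorylation of biotinylated GST-cJun 1-79 at Ser73 with 10 µM ATP; on the % scale 0 is the no-effect control and ±100 the full control effect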)
How it was run: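 Pre-activated (IL-1β/TNFα) JNK3 in HepG2 lysates phosphorylates biotin-GST-cJun(1-79), 10 uM ATP; anti-phospho-cJun(Ser73) AlphaScreen read at room temperature, pH 7.6 Tris buffer. Compounds pre-incubated 15 min as titrations.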

[18] = target: 3',5'-cyclic-AMP phosphodiesterase 4B (Homo sapiens) (UniProt Q07343); test: qHTS Assay for Inhibitors of PDE-IV (AID 607; active means well fitted activation curve with a large enough effect in the main read-out, with a control signal flat, not every such curve was filed as active; further: % of control where 0% means no effect)
How it was run: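 HEK293 ACTOne cells with CNG channel (1000/well), endogenous PDE4; membrane potential dye, compounds up to 22.9 uM final. Fluorescence Ex 535/Em 590; RO 20-1724 (100 uM final) as reference.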

[19] = target: Pyruvate kinase PKM (Homo sapiens) (UniProt P14618); test: qHTS Assay for Inhibitors of Human Muscle Pyruvate Kinase (AID 958)
How it was run: as §2

[20] = target: Pyruvate kinase (Leishmania mexicana) (UniProt Q27686); test: qHTS Validation Assay for Activators of Leishmania Mexicana Pyruvate Kinase (AID 959)
How it was run: as §1

Pyruvate kinase (Leishmania mexicana), sequence (Q27686 2-499 E452W): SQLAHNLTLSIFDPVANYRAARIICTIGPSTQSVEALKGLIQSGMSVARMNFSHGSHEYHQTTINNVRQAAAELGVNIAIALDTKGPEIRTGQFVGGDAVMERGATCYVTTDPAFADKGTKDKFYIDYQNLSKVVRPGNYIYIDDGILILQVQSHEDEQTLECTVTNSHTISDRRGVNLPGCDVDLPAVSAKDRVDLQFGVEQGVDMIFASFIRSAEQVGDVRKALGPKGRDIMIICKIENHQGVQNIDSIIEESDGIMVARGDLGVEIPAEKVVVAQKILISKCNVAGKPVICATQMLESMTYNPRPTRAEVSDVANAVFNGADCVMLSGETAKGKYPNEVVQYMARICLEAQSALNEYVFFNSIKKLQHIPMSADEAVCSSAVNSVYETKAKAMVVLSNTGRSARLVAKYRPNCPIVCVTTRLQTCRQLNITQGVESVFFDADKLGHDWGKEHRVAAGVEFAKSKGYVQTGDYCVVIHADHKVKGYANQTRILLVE
Glucocorticoid receptor (Homo sapiens), sequence (P04150 whole entry, looked up, the tested form may be a part): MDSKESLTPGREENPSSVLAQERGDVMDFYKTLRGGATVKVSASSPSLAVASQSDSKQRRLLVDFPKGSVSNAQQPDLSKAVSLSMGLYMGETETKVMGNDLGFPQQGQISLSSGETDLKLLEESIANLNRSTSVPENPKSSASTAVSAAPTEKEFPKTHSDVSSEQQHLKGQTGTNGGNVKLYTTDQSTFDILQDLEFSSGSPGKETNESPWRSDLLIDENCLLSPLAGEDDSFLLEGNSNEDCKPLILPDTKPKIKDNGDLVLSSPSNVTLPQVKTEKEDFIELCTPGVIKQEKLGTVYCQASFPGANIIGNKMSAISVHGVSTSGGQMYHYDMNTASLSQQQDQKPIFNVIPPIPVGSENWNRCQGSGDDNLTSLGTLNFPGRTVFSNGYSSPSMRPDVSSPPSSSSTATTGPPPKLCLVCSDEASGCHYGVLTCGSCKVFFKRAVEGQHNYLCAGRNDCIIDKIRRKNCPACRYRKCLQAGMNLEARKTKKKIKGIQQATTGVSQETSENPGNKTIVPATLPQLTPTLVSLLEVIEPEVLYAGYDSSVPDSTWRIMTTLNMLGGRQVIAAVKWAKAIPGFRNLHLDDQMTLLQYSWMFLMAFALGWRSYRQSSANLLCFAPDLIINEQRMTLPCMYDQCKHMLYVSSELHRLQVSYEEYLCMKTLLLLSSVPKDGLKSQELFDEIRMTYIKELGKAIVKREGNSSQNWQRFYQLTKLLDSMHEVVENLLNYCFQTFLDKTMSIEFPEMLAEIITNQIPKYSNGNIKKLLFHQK
Pyruvate kinase PKM (Homo sapiens), sequence (P14618 whole entry, looked up): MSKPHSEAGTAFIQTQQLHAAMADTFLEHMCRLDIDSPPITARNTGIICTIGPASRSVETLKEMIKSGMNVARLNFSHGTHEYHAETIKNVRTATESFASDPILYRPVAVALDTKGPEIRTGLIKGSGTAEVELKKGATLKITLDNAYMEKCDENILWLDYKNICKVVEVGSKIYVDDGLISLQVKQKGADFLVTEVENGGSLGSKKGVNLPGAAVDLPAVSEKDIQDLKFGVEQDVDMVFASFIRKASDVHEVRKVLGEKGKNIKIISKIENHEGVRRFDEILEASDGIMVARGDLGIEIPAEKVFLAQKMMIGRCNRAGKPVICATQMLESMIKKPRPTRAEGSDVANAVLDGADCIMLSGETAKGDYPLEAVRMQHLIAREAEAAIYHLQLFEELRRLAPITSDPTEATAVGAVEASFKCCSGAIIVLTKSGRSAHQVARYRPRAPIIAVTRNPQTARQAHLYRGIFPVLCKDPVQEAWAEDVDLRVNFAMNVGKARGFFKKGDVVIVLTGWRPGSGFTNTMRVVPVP
Cytochrome P450 1A2 (Homo sapiens), sequence (P05177 whole entry, looked up): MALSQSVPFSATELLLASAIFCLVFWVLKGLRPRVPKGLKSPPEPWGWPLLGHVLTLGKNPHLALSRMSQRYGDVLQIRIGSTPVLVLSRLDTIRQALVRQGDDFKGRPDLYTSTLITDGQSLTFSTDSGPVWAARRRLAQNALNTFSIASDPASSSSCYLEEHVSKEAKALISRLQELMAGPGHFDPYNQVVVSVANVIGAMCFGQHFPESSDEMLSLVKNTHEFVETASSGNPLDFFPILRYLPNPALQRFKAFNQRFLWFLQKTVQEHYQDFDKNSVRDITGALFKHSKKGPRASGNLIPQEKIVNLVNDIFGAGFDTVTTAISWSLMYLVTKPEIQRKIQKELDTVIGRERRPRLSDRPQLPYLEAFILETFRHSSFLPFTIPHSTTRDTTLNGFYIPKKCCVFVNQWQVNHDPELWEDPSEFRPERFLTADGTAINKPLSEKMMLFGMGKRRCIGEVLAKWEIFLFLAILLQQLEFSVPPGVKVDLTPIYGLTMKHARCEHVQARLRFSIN
Muscarinic acetylcholine receptor M1 (Rattus norvegicus), sequence (P08482 whole entry, looked up): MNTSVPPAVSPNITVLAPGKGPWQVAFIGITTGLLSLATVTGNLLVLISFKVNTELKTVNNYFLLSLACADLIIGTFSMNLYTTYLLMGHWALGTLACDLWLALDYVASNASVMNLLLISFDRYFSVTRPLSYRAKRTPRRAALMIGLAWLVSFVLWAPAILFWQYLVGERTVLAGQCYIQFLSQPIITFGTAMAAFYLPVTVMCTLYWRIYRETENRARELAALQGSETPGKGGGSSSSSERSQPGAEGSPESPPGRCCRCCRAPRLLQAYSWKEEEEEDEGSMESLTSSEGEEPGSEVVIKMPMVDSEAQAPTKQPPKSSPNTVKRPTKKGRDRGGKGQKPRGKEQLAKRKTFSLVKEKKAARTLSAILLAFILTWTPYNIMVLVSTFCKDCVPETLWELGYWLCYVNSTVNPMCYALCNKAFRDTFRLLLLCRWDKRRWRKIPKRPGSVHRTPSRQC
Alpha-galactosidase A (Homo sapiens), sequence (P06280 whole entry, looked up): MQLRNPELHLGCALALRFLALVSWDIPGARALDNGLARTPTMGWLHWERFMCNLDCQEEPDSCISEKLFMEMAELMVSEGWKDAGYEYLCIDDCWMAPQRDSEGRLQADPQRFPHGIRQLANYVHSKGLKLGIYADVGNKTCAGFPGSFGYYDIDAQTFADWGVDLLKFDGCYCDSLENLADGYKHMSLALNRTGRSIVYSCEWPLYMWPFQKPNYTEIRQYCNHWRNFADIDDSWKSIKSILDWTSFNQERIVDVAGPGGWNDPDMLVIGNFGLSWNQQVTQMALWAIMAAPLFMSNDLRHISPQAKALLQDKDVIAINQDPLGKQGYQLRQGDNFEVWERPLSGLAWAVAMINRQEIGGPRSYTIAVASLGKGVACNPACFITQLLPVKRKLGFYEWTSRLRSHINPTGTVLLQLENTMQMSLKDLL
Cytochrome P450 3A4 (Homo sapiens), sequence (P08684 whole entry, looked up): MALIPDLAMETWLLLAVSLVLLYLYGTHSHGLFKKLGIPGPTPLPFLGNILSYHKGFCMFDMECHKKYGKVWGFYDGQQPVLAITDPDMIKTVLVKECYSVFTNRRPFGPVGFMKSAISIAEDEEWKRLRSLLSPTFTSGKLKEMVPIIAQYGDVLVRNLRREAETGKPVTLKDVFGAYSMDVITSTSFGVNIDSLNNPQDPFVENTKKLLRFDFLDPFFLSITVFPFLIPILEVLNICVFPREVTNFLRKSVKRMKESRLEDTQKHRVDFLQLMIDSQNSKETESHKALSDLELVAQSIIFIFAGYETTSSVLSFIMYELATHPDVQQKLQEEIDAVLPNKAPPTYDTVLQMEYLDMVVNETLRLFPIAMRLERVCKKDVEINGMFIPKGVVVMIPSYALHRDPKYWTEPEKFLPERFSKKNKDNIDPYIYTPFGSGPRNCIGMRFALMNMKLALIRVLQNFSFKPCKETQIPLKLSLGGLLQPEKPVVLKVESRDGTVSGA
Guanine nucleotide-binding protein G(i) subunit alpha-1 (Homo sapiens), sequence (P63096 whole entry, looked up): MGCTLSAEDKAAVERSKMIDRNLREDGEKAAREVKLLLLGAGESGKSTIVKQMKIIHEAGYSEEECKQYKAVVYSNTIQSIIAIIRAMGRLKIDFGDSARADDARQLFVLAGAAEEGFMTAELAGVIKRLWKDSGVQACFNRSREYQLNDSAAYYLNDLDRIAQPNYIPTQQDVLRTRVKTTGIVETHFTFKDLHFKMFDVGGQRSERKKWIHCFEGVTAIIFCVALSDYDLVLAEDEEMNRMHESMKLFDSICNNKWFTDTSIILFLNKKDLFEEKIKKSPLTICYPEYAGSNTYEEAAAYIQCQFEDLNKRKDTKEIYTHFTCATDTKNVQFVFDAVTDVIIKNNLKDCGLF
Cytochrome P450 2D6 (Homo sapiens), sequence (P10635 whole entry, looked up): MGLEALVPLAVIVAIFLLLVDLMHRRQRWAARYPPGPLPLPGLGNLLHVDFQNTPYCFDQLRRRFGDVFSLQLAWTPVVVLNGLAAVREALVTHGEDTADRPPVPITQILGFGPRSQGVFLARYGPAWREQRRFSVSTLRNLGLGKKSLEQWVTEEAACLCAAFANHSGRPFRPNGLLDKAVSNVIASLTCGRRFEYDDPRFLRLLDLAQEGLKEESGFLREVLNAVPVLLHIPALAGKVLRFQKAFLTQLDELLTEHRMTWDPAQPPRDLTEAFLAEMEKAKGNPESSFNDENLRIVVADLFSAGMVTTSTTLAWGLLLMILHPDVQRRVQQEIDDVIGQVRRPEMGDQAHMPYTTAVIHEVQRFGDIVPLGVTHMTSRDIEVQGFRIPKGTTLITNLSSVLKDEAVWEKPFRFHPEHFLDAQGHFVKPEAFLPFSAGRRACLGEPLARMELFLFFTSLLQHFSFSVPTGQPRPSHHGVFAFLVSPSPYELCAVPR

Cc1nn(-c2ccccc2)c2c1C(c1ccc(F)cc1F)C(C#N)=C(N)O2 (stereo not drawn)
inactive: activity change, negative = inhibition [1] 4.8% | Potency [2] > 20.6 µM | activation [3] -12.7%

CN1CCN([C@@H]2Cc3ccccc3Sc3ccc(Cl)cc32)CC1
inactive: activity, negative = inhibition [5] 2.01% [at 38 µM] | Potency [2] > 46 µM | Potency [6] > 46 µM | outcome [7] | Potency [8] | Potency [12] | outcome [13] | outcome [14] | outcome [15]
active: Potency [4] 12.6 µM | Potency [9] 0.398 µM | Potency [10] 1.78 µM | Potency [11] 10 µM

C=CCNC(=O)C(C#N)c1nc2ccccc2nc1N1CCCCCC1 (stereo not drawn)
inactive: activity change, negative = inhibition [1] -18.4% | Potency [2] > 20.6 µM

N#CC(C(=O)NC1CCCCC1)c1nc2ccccc2nc1N1CCN(c2ccccc2F)CC1 (stereo not drawn)
inactive: activity change, negative = inhibition [1] -12.2% | Potency [2] > 20.6 µM

Oc1cc(O)cc(/C=C\c2ccc(O)c(O)c2)c1
active: Potency [4] 5.01 µM | Potency [12] 1.26 µM | Potency [19] 2.51 µM
inactive: activity change, negative = inhibition [16] 5.18% [at 38 µM] | Potency [2] > 46 µM | Potency [6] > 46 µM | Potency [17] | Potency [18] | Potency [8] | outcome [13] | Potency [20] | outcome [14] | outcome [15]
